Test in all cases: DAPPL (digital affinity profiling via proximity ligation, sequencing); 10 mM Tris-HCl pH 7.5, 50 mM NaCl, 1 mM DTT, 4% glycerol, room temperature, 30 min; GST-TFs on glutathione beads, 16-mer random dsDNA library, 0.1% formaldehyde crosslink after washing; high values mean tight binding
One assay deals with T1, FEV (Homo sapiens, UniProt Q99581 1-238).
T1 sequence: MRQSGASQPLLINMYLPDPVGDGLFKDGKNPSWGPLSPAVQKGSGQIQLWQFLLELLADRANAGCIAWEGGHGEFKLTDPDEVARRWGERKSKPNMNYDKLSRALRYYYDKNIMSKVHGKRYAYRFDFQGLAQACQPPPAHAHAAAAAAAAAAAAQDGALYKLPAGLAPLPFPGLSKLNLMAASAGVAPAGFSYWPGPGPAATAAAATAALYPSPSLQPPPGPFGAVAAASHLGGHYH
The settings on record: protein: recombinant; tags: N-terminal GST; dsDNA, one strand shown. A digest of the protocol: (§1)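 Human transcription factors carrying a GST fusion were produced in yeast, bound to glutathione beads, tagged with DNA barcodes and pooled together with a tag-only sample. Each pool was held with 200 nmole of a random double-stranded 16-mer DNA library in Tris/NaCl/DTT/glycerol buffer for 30 min at room temperature, then washed, crosslinked in 0.1% formaldehyde, proximity-ligated with BsaI/T4 ligase (1 h, 37 °C), PCR-amplified and sequenced on an Illumina NextSeq500. Binding signal is the read frequency of each hexamer for a given factor divided by its frequency in the tag-only sample.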

A further assay concerns the target ETV5 (Homo sapiens, UniProt P41161 1-510). The settings on record: protein: recombinant; tags: N-terminal GST; dsDNA, one strand shown. A digest of the protocol:
as §1

The next assay concerns the target HSF1 (Homo sapiens, UniProt Q00613 1-529). The settings on record: protein: recombinant; tags: N-terminal GST; chain copies: 3; dsDNA, one strand shown. The procedure, abridged:
as §1

In the next assay the target is T2, SPIC (Homo sapiens, UniProt Q8N5J4 1-248).
T2 sequence: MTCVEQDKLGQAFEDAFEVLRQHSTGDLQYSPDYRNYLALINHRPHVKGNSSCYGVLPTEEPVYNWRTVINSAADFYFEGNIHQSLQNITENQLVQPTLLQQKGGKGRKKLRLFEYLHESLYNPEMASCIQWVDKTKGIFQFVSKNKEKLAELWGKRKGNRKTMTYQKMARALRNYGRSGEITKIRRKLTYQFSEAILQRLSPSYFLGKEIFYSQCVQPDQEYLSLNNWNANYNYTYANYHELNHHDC
The settings on record: protein: recombinant; tags: N-terminal GST; dsDNA, one strand shown. The procedure, abridged:
as §1

The target in the next assay is ELF4 (Homo sapiens, UniProt Q99607 1-663). The settings on record: protein: recombinant; tags: N-terminal GST; dsDNA, one strand shown. The procedure, abridged:
as §1

In a further assay the target is T3, ELK4 (Homo sapiens, UniProt P28324-2 1-405).
T3 sequence: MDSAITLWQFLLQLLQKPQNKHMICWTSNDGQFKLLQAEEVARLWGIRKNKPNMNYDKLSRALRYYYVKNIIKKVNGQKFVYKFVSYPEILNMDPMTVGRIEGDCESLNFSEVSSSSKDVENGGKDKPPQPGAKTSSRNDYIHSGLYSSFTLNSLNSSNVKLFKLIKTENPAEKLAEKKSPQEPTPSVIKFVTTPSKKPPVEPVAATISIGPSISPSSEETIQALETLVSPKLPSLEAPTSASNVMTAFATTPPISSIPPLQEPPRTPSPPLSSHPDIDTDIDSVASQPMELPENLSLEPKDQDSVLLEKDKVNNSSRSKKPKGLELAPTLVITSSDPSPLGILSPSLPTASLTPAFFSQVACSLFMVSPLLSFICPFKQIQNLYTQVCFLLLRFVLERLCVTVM
The settings on record: protein: recombinant; tags: N-terminal GST; dsDNA, one strand shown. A digest of the protocol: as §1

Another assay addresses T4, ETV2 (Homo sapiens, UniProt O00321 1-342).
T4 sequence: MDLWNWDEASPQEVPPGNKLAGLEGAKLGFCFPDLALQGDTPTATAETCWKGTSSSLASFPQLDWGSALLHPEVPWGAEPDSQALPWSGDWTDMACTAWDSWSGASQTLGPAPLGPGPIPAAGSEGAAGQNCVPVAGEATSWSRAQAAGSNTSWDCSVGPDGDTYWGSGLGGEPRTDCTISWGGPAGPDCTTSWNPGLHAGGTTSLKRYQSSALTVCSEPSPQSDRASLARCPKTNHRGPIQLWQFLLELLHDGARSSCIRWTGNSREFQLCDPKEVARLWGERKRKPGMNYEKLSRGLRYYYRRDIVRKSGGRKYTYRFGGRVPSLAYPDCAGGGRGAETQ
The settings on record: protein: recombinant; tags: N-terminal GST; dsDNA, one strand shown. The procedure, abridged:
as §1

In a further assay the target is T5, ELF3 (Homo sapiens, UniProt P78545 1-371).
T5 sequence: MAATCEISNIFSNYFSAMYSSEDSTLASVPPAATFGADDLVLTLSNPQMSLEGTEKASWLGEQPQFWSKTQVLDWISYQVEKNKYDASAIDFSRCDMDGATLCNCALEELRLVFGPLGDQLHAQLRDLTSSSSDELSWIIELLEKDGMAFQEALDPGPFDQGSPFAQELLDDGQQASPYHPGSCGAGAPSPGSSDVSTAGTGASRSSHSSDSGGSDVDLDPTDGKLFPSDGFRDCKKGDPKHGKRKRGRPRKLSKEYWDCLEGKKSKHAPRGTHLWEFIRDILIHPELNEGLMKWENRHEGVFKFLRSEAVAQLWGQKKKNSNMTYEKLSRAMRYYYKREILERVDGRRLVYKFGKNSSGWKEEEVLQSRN
The settings on record: protein: recombinant; tags: N-terminal GST; dsDNA, one strand shown. The procedure, abridged: as §1

A further assay has as its target CRX (Homo sapiens, UniProt O43186 1-299). The settings on record: protein: recombinant; tags: N-terminal GST; dsDNA, one strand shown. The procedure, abridged: as §1
The next assay deals with ETV1 (Homo sapiens, UniProt P50549 1-477). To be noted: protein: recombinant; tags: N-terminal GST; dsDNA, one strand shown. A digest of the protocol: as §1
Sequence of ETV1 (P50549 whole entry): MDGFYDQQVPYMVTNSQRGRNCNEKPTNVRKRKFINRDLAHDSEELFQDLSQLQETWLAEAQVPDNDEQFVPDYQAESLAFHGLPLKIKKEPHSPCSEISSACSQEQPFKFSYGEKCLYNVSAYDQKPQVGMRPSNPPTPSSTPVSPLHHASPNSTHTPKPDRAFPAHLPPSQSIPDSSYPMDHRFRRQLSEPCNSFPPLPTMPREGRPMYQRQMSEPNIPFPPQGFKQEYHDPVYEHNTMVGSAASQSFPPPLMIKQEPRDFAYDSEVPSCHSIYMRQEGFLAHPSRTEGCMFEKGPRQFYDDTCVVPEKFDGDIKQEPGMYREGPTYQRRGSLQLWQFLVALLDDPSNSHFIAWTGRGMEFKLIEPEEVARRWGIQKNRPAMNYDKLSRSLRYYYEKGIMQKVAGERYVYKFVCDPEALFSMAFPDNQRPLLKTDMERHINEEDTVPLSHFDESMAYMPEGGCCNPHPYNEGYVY
Another assay deals with T6, ERF (Homo sapiens, UniProt P50548 1-548).
T6 sequence: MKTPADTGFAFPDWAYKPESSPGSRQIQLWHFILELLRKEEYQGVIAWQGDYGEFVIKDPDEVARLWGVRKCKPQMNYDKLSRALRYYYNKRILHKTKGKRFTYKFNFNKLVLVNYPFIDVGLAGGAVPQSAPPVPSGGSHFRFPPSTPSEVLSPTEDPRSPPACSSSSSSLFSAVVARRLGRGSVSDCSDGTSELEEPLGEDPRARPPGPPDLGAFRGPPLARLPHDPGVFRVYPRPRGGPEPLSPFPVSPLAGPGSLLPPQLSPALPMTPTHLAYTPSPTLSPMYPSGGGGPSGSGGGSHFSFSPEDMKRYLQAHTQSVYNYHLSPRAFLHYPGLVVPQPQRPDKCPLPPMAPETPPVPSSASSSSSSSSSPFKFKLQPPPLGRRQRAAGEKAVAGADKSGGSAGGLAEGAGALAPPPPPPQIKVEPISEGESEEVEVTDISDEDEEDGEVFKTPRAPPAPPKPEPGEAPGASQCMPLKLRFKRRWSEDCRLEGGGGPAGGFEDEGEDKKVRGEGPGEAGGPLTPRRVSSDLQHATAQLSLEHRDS
The settings on record: protein: recombinant; tags: N-terminal GST; dsDNA, one strand shown. A digest of the protocol: as §1

In another assay the target is T7, ETV3L (Homo sapiens, UniProt Q6ZN32 1-361).
T7 sequence: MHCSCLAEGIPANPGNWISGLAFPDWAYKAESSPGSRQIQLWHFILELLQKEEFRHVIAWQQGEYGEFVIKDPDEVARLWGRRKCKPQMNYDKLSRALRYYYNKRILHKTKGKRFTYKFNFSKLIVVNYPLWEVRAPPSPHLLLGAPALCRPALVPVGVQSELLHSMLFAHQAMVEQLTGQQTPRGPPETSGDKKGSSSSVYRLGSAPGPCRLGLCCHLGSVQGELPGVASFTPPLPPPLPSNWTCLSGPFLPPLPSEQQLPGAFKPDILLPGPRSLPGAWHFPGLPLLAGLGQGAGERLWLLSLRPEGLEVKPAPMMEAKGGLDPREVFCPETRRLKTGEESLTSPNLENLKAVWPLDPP
The settings on record: protein: recombinant; tags: N-terminal GST; dsDNA, one strand shown. The procedure, abridged: as §1

In another assay the target is T8, ETS2 (Homo sapiens, UniProt P15036 1-469).
T8 sequence: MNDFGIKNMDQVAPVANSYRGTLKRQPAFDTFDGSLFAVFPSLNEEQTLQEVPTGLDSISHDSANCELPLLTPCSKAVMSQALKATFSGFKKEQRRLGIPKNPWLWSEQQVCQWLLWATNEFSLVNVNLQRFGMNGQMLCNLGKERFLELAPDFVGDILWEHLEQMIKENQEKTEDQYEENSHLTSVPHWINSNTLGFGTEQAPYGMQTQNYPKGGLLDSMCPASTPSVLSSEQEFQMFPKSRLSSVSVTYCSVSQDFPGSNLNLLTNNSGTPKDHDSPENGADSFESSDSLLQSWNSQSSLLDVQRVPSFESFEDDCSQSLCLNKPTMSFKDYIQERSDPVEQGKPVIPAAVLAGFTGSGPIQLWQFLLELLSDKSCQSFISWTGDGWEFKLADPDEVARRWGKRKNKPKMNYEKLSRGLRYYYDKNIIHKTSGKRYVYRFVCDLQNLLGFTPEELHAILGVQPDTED
The settings on record: protein: recombinant; tags: N-terminal GST; dsDNA, one strand shown. The procedure, abridged:
as §1

The target in a further assay is T9, SPDEF (Homo sapiens, UniProt O95238 1-335).
T9 sequence: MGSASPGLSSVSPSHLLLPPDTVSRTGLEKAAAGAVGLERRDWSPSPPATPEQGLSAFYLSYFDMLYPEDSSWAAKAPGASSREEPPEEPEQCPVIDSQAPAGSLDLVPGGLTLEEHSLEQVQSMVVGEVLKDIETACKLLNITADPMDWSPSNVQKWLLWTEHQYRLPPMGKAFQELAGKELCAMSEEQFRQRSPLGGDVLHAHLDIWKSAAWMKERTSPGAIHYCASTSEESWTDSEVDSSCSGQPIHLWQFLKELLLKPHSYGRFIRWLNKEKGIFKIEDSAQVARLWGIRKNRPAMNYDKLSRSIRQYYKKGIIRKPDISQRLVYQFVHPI
To be noted: protein: recombinant; tags: N-terminal GST; dsDNA, one strand shown. The procedure, abridged: as §1

Another assay deals with T10, ETV7 (Homo sapiens, UniProt Q9Y603 1-341).
T10 sequence: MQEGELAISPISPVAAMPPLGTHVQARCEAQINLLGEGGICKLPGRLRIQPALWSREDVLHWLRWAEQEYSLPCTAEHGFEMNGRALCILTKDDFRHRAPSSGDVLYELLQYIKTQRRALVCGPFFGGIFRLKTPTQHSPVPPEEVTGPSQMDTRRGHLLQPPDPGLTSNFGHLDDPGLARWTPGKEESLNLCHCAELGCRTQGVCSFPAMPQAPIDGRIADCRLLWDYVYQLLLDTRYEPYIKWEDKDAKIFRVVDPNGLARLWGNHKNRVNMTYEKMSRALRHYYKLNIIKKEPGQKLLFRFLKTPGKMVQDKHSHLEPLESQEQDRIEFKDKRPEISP
The settings on record: protein: recombinant; tags: N-terminal GST; dsDNA, one strand shown. A digest of the protocol:
as §1

The target of the next assay is T11, ELF5 (Homo sapiens, UniProt Q9UKW6-2 1-255).
T11 sequence: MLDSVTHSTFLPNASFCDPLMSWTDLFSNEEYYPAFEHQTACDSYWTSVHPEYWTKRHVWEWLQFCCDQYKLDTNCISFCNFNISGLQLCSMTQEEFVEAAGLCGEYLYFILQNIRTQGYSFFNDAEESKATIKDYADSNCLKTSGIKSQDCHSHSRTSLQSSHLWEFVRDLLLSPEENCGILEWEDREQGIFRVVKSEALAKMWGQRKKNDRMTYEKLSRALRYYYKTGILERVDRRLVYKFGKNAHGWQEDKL
The settings on record: protein: recombinant; tags: N-terminal GST; dsDNA, one strand shown. The procedure, abridged: as §1

The next assay concerns the target T12, ETV3 (Homo sapiens, UniProt P41162-2 1-143).
T12 sequence: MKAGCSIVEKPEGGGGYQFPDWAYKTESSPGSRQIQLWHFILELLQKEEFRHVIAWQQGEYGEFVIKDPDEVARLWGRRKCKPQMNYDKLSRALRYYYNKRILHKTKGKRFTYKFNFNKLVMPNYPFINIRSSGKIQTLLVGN
To be noted: protein: recombinant; tags: N-terminal GST; dsDNA, one strand shown. The procedure, abridged:
as §1

The next assay addresses ETV6 (Homo sapiens, UniProt P41212 1-452). To be noted: protein: recombinant; tags: N-terminal GST; dsDNA, one strand shown. A digest of the protocol:
as §1

Sequence of HSF1 (Q00613 whole entry): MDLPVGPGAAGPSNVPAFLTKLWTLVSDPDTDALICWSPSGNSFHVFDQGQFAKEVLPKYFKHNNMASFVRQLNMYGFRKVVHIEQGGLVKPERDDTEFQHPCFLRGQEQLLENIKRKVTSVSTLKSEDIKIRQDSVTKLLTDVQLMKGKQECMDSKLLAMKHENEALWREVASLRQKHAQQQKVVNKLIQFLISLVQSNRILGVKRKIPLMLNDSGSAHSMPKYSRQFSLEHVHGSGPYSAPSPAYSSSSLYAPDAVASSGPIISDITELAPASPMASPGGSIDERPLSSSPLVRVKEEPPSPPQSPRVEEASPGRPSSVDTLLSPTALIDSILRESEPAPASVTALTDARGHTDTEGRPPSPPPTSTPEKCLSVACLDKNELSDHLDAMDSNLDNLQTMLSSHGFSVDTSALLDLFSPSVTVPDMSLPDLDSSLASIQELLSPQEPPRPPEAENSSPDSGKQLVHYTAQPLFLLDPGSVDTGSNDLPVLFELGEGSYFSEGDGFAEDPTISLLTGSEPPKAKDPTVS
Sequence of ETV6 (P41212 whole entry): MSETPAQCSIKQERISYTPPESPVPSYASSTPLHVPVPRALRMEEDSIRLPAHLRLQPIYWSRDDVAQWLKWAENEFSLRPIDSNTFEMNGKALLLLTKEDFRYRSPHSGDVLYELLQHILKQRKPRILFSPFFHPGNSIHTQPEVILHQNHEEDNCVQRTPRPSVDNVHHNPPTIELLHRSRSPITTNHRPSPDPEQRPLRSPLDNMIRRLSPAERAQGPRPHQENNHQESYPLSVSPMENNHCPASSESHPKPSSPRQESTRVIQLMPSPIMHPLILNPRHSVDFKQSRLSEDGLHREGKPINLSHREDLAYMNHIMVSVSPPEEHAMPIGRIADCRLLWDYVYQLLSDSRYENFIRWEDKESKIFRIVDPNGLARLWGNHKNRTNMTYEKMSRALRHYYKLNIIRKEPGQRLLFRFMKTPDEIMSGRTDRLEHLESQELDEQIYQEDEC
Sequence of ELF4 (Q99607 whole entry): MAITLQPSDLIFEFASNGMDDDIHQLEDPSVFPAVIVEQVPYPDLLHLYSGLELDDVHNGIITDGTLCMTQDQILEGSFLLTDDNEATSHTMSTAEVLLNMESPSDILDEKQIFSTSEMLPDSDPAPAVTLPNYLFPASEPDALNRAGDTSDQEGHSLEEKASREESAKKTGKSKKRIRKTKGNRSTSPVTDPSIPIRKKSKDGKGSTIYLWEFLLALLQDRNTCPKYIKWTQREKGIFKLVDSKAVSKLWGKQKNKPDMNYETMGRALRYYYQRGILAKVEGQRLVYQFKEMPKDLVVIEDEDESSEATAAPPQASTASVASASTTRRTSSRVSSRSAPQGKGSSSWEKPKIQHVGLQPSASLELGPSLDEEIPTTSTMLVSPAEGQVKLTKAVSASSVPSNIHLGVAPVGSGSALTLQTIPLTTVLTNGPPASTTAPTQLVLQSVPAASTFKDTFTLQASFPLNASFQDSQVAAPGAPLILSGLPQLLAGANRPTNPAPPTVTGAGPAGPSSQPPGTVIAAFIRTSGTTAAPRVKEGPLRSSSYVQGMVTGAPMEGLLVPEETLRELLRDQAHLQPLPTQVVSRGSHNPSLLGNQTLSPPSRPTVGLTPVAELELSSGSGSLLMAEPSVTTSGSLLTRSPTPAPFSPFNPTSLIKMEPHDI
Sequence of CRX (O43186 whole entry): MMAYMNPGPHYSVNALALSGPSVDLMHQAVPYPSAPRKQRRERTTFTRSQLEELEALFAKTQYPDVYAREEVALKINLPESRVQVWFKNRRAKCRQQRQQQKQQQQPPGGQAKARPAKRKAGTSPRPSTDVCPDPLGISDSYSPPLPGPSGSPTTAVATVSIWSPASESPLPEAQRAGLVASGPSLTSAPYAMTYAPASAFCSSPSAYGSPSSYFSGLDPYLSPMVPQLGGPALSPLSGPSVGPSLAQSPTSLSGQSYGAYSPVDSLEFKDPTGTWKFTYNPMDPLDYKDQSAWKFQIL
Sequence of ETV5 (P41161 whole entry): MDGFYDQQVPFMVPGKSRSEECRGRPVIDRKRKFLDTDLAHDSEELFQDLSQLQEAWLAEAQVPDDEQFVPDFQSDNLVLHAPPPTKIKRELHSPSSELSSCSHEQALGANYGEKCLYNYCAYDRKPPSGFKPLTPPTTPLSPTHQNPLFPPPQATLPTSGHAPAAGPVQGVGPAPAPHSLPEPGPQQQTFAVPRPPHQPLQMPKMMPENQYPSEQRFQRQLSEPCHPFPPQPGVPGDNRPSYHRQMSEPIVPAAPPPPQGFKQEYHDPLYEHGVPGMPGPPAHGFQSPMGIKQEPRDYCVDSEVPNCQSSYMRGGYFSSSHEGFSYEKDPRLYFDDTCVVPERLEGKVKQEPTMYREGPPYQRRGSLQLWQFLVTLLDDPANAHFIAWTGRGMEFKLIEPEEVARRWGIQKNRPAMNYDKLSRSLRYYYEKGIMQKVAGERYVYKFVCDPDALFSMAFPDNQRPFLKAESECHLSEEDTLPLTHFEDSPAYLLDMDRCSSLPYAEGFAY

As to CTTCGG, the binding signal in the assay with FEV is 1.51 fold enrichment (6-mer frequency, TF over GST control); in the assay with ETV5, 1.54 fold enrichment (6-mer frequency, TF over GST control); with HSF1, 1.77 fold enrichment (6-mer frequency, TF over GST control); with SPIC it was 1.48 fold enrichment (6-mer frequency, TF over GST control); with ELF4 it was 1.5 fold enrichment (6-mer frequency, TF over GST control); with ELK4, 1.52 fold enrichment (6-mer frequency, TF over GST control). The binding signal is 1.52 fold enrichment (6-mer frequency, TF over GST control) with ETV2; 1.39 fold enrichment (6-mer frequency, TF over GST control) with ELF3; 1.52 fold enrichment (6-mer frequency, TF over GST control) in the assay with CRX; 1.72 fold enrichment (6-mer frequency, TF over GST control) in the assay with ETV1; 1.68 fold enrichment (6-mer frequency, TF over GST control) in the assay with ERF; 1.42 fold enrichment (6-mer frequency, TF over GST control) with ETV3L. Also, the binding signal in the assay with ETS2 was 1.48 fold enrichment (6-mer frequency, TF over GST control); with SPDEF, 1.36 fold enrichment (6-mer frequency, TF over GST control); with ETV7 it was 1.39 fold enrichment (6-mer frequency, TF over GST control); with ELF5 it was 1.41 fold enrichment (6-mer frequency, TF over GST control); with ETV3, 1.55 fold enrichment (6-mer frequency, TF over GST control); in the assay with ETV6, 1.27 fold enrichment (6-mer frequency, TF over GST control).

(Values after article PMC7862700, “An all-to-all approach to the identification of sequence-specific readers for epigenetic DNA modifications on cytosine”.)
